The list is not random: actives were taken first. Their share in the collection is about 4.2%.
TRPV1 agonist: agonists of human vanilloid receptor 1 (TRPV1); TRPV1-expressing cells, Fluo-8 calcium influx, agonist mode; 0.19% of 320,000 active; activation, % at 8.33 µM; AID 540275; Q8NER1; in the data active means activation above about 80%; inconclusive means between about 30% and that limit
Target sequence (Q8NER1 whole entry, looked up): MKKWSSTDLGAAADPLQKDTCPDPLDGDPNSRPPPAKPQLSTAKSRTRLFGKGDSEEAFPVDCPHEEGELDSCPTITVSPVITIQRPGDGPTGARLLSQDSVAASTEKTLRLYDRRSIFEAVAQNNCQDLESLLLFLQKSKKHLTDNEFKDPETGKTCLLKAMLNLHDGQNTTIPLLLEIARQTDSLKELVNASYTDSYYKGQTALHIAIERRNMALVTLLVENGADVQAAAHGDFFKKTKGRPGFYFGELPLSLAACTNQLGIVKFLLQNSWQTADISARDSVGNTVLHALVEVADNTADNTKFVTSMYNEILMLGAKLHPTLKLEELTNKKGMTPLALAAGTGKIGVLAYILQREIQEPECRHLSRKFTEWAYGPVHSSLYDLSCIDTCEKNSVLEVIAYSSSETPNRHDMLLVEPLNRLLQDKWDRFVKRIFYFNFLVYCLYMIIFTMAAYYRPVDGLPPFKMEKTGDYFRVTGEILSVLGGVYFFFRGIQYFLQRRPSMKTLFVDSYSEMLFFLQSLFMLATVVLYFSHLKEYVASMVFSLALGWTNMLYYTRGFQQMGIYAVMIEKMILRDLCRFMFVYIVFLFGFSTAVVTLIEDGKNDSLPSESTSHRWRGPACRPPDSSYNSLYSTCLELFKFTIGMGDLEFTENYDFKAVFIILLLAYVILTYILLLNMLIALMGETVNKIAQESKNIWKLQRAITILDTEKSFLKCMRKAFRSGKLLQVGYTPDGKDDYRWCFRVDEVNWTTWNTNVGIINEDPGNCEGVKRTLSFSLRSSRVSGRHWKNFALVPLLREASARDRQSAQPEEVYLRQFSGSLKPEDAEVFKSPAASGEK
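Fluo-8 calcium influx in TRPV1-expressing cells, kinetic read (ex 480/em 520 nm). Compound added and read 3 min for agonist activity, followed by capsaicin at EC20 final and 2 min further read for enhancement.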
TRPV1 PAM: human TRPV1 potentiation | Q8NER1 | TRPV1-expressing cells, Fluo-8 calcium influx, capsaicin EC20 potentiation | potentiation, % at 8.33 µM | 0.02% of 320,000 active; in the data active means potentiation above about 80%; inconclusive means between about 30% and that limit
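TRPV1-expressing cells were cultured overnight at 35.5C and loaded with Fluo-8 calcium dye for 40 to 90 min at room temperature. After a 10 s baseline, compound was added and calcium influx was read kinetically for 3 min (ex 480/em 520 nm).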
D1 agonist: activates the human D1 dopamine receptor; HEK293 T-REx D1 cells, calcium flux, agonist mode; 1% of 360,000 active; activation, % at 2 µM; P21728; in the data active means activation above about 30%
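Agonism was scored from calcium flux recorded over 180 s (1 read/s) after pintool compound addition, following a 10-cycle baseline. Cells were inducible force-coupled HEK293 TREx D1, plated overnight at 30 C and loaded with no-wash calcium dye.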
D1 antagonist: human D1 dopamine receptor antagonism; AID 504652; P21728; activity change, negative = inhibition, % at 10 µM; 3.2% of 360,000 active; HEK293 TREx D1 cells, calcium flux, dopamine EC80; hits give low values; in the data active means activity change below about -30%
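Allosteric or orthosteric antagonism assessed as attenuation of the calcium response to EC80 dopamine, added 180 s after compound, in induced HEK293 Trex D1 cells loaded with no-wash calcium dye.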
D1 potentiator: human D1 dopamine receptor positive modulation. HEK293 TREx D1 cells, calcium flux, dopamine EC20 potentiation. 0.036% of 360,000 active. potentiation, % at 10 µM; in the data active means potentiation above about 30%
A number is an active result.

For O=C1CN(C(=O)CSc2nc3ccccc3c(=O)n2Cc2ccc(F)cc2)c2ccccc2N1 the results were TRPV1 agonist inactive, TRPV1 PAM inactive, D1 agonist inactive, D1 antagonist -59 and D1 potentiator inactive.
COc1ccc2cc(S(=O)(=O)c3ccccc3F)c(=O)oc2c1 was read as D1 agonist inactive, D1 antagonist inactive and D1 potentiator inactive.
For O=c1[nH]c2ccc(NCc3ccc(-c4cccc(Cl)c4)o3)cc2[nH]1 the results were D1 agonist 37, D1 antagonist inactive and D1 potentiator inactive.
For COc1ccc2c(c1)CCC/C2=N/OC(=O)c1ccccc1OC the results were TRPV1 agonist inactive, TRPV1 PAM inactive, D1 agonist inactive, D1 antagonist -33 and D1 potentiator inactive.
`Cc1ccc(C(=O)c2cn[nH]c2-c2cc(Cl)ccc2O)cc1` gave TRPV1 agonist inactive, TRPV1 PAM inactive, D1 agonist 58, D1 antagonist inactive and D1 potentiator inactive.
For Cc1ccccc1Nc1c(-c2ccsc2)nc2c(C)cccn12 the results were D1 agonist inactive, D1 antagonist inactive and D1 potentiator inactive.
`COc1cc(NC(=O)c2cc([N+](=O)[O-])ccc2N2CCOCC2)ccc1NC(=O)c1ccco1` gave TRPV1 agonist inactive, TRPV1 PAM inactive, D1 agonist inactive, D1 antagonist inactive and D1 potentiator inactive.
Screening COc1ccc(Br)cc1CNC(=O)Cn1c(=O)c2cccn2c2ccc(F)cc21 returned D1 agonist inactive, D1 antagonist inactive and D1 potentiator inactive.
Cc1cc(Oc2nc3ccccn3c(=O)c2/C=C(\C#N)C(=O)NC2CCS(=O)(=O)C2)ccc1Cl (stereo unspecified) was read as TRPV1 agonist inactive, TRPV1 PAM inconclusive, D1 agonist inactive, D1 antagonist -30 and D1 potentiator inactive.
For Cc1cccc(OCC(=O)Nc2cccc3cccnc23)c1C the results were D1 agonist inactive, D1 antagonist -44.7 and D1 potentiator inactive.
Screening CCN(CC(=O)Nc1c(F)cccc1F)C(=O)c1cc(C)nc2ccccc12 returned TRPV1 agonist inactive, TRPV1 PAM inactive, D1 agonist inactive, D1 antagonist inactive and D1 potentiator inactive.
`Cn1cnnc1SCC(=O)c1c(N)n(Cc2ccccc2)c(=O)n(C)c1=O` gave TRPV1 agonist inactive, TRPV1 PAM inactive, D1 agonist inactive, D1 antagonist -60 and D1 potentiator inactive.
`Cc1cccc(N2CCN(C(=O)/C=C/c3cccs3)CC2)c1C` gave TRPV1 agonist inactive, TRPV1 PAM inconclusive, D1 agonist inactive, D1 antagonist -41.5 and D1 potentiator inactive.
CCCCn1c(NC(=O)c2ccccc2Cl)c(C#N)c2nc3ccccc3nc21 was read as TRPV1 agonist inactive, TRPV1 PAM inactive, D1 agonist inactive, D1 antagonist -39 and D1 potentiator inactive.
For CC1=NN(c2ccccc2)C(=O)/C1=C\C=C1\N(C)c2ccccc2C1(C)C the results were TRPV1 agonist inactive, TRPV1 PAM inactive, D1 agonist 44, D1 antagonist -32 and D1 potentiator inactive.
Cc1cccc(CSCCNC(=O)C2CCN(S(=O)(=O)Cc3ccccc3)CC2)c1 was read as D1 agonist inactive, D1 antagonist inactive and D1 potentiator inactive.
Cc1cc(=O)n(Cc2cccc(Cl)c2)c2c1c(C)nn2-c1ccccc1 was read as D1 agonist inactive, D1 antagonist inactive and D1 potentiator inactive.
`O=C(CSc1nc2c(c(=O)n1-c1ccc(Cl)cc1)SCC2)NCC1CCCO1` (stereo unspecified) gave TRPV1 agonist inactive, TRPV1 PAM inactive, D1 agonist inactive, D1 antagonist -32 and D1 potentiator inactive.
For CC1(NC(=O)c2cccc(S(=O)(=O)N3CCCc4ccccc43)c2)CCS(=O)(=O)C1 (stereo unspecified) the results were TRPV1 agonist inactive, TRPV1 PAM inactive, D1 agonist inactive, D1 antagonist -83.1 and D1 potentiator inactive.
Screening O=C(Nc1ccccc1)Nc1ccccc1Br returned TRPV1 agonist inconclusive, TRPV1 PAM inactive, D1 agonist inactive, D1 antagonist inactive and D1 potentiator inactive.
N#CCCCSc1nnnn1-c1cccc(Cl)c1 was read as TRPV1 agonist inactive, TRPV1 PAM inactive, D1 agonist inactive, D1 antagonist -36.8 and D1 potentiator inactive.

Assay outcomes as filed in PubChem.
